High-throughput results (PubChem)
The list is not random: actives were taken first. Their share in the collection is about 5.9%.
HEK293 tox: cytotoxicity in counter-screen for GLP-1R inverse agonists. HEK293 cAMP-luciferase reporter cells, luminescence, 24 h. Potency, µM (top dose mostly 38.3 µM), without a hit: at the highest dose activity change, negative = inhibition, hits mostly inhibitors. 410,000 tested, 0.13% active. AID 624418;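 note: loss of luciferase light is scored as toxicity; % is set by controls: 0 for no effect and ±100 for the full control effect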
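Here, cytotoxicity is scored as loss of luminescence. The MLSMR collection was tested on cells seeded in medium containing 10% Nu serum, with a 24 hr compound exposure preceded by 12 hours of culture.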
Gal4-VP16 FLuc: counter-screen for ROR gamma inhibitors: Gal4-VP16 reporter; Drosophila S2 Gal4-VP16 UAS-luciferase, luminescence, 20 h; Potency, µM (series often up to 53.6 µM), without a hit: at the top dose activity, negative = inhibition, hits mostly inhibitors; 310,000 tested, 3.5% active;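 note: Gal4-VP16 expression switched on by copper sulfate through the metallothionein promoter; % is set by controls: 0 for no effect and ±100 for the full control effect; nearly all actives have a fitted effect of over 50% in size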
RORgamma inh: blocks mouse ROR gamma transcriptional activity. Potency, µM (highest dose often 53.6 µM), inactives show top-dose activity change, negative = inhibition, most hits filed as inhibitors. AID 2551. Drosophila S2 Gal4-RORgamma UAS-luciferase reporter, 20 h. 310,000 tested, 5.4% active; note: % is set by controls: 0 for no effect and ±100 for the full control effect; nearly all actives have a fitted effect of over 60% in size
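Using a luciferase readout, inhibitors were identified by reduced reporter activity in Drosophila cells coexpressing a copper-inducible Gal4–ROR gamma fusion and UAS-driven Photinus luciferase, incubated 20 hr after 700 uM copper sulfate.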
GLP1R ag: agonists of human GLP-1 receptor. P43220. HEK293 GLP-1R CRE-luciferase, luminescence, 4-6 h; cells express a hypersensitive GLP-1R form. Potency, µM (doses to about 45.6 µM), for inactives: top-dose activation, usual class: activators. 380,000 tested, 0.007% active; note: % of control where 0% means no effect
Target sequence (P43220 whole entry, looked up): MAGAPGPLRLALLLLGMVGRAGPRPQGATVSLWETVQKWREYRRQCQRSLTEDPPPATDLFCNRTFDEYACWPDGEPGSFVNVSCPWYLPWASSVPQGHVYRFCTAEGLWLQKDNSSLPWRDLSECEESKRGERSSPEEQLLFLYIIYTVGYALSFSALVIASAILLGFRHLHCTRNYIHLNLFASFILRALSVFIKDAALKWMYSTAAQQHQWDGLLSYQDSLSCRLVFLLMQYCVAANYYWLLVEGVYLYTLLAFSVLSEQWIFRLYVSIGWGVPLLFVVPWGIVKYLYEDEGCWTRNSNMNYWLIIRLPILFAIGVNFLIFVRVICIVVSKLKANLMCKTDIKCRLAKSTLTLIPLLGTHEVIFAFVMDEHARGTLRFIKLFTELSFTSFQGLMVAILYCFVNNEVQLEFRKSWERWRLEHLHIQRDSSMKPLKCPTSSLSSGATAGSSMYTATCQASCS
GLP1R inv ag: GLP-1 receptor (human) inverse agonism; P43220; HEK293 GLP-1R CRE-luciferase, luminescence, 24 h; GLP-1R form is constitutively active; Potency, µM (series often up to 38.3 µM), for inactives: top-dose activity change, negative = inhibition, most hits filed as inhibitors; 410,000 tested, 1.6% active; note: % is set by controls: 0 for no effect and ±100 for the full control effect; nearly all actives have a fitted effect of over 55% in size
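qHTS in 1536-well format: reporter HEK293 cells expressing constitutive GLP-1R activity in DMEM + 10% Nu serum, 24 hr with compounds at 37 deg C, luminescence read after 12 min with detection reagent.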
Numbers without * were called inactive; i = inactive; ? = inconclusive; · = no result given; ! = a repeat was not active; [ ] = another dose, or the depositor's remark. Calls come from the whole dose curve; as a rule, active = well fitted curve in the direction sought with a large enough effect; inconclusive = small, poorly fitted or top-dose-only effect, or another doubt; inactive = no such curve, though single readings can be large; an effect the other way counts as inactive or inconclusive. Potency is the fitted concentration of half-maximal effect.

SMILES	HEK293 tox	Gal4-VP16 FLuc	RORgamma inh	GLP1R ag	GLP1R inv ag
Cc1ccc(NC(=S)N2CCCCCC2)cc1	9%	?	?	0%	-15%
O=C(NC(=S)Nc1ccc(F)cc1)C1CCCCC1	-12%	10µM*	8.9µM*	9%	-17%
CC1=NN(c2ccccc2)C(=O)/C1=C/N(C)C	7%	-9%	-16%	-3%	-12%
S=c1[nH]cc(-c2ccc(Cl)cc2)n1Cc1ccccc1	?	2.8µM*	2.5µM*	0%	2%
O=C(C[n+]1ccccc1)Nc1ccccc1[N+](=O)[O-]	2%	-5%	-9%	-1%	16%
COc1ccc(C)cc1NC(=O)Cn1c(=O)ccc2cc(S(=O)(=O)N3CCC(C)CC3)ccc21	-2%	·	·	·	2%
CCOC(=O)c1ccc(NC(=S)NC(=O)c2cncc(Br)c2)cc1	-12%	?	2.2µM*	7%	-10%
O=C(O)C(Cc1ccccc1)N1C(=O)/C(=C/c2ccccc2)SC1=S (configuration not stated)	1%	1%	-9%[10 µM]	-6%	?
N#CC1=C(N)NC(=S)C(C(N)=O)C1c1ccc([N+](=O)[O-])cc1 (configuration not stated)	-17%	13µM*	?	-1%	-21%
CCOC(=O)CCN1C(=O)[C@H]2[C@H]3[C@H](O)[C@H](O)C/C(=N/NC(=O)OCc4ccccc4)[C@@H]3CC[C@@H]2C1=O	·	-6%[10 µM]	17%[10 µM]	·	·
O=C(Nc1ccc(Cl)c([N+](=O)[O-])c1)C(Sc1ccccc1)c1ccccc1 (configuration not stated)	?	?	-81%	-1%	8.9µM*
S=c1[nH]nc(COc2ccccc2)n1/N=C/c1cccs1	-12%	7.1µM*	?	15%	-8%
S=C(Nc1cc(Cl)cc(Cl)c1)N1CCCC1	-3%	?	5µM*	5%	5%
Cc1ccc(S(=O)(=O)N(CC(O)CN2C(=O)NC(C)(C)C2=O)c2cccc(C)c2)cc1 (configuration not stated)	5%	-6%	3%	20%	-8%
CCNC(=S)NS(=O)(=O)c1ccc(C)cc1	0%	?	?	-1%	27%
CC(C)=NOC[C@@H](O)[C@@H]1O[C@@H]2OC(C)(C)O[C@@H]2[C@H]1O	·	5%[10 µM]	-4%[10 µM]	·	·
O=C(/C=C/c1cn(-c2ccccc2)nc1-c1cccnc1)N1CCCC1	-9%	-3%	5%	7%	71%
O=C(CCS(=O)(=O)c1cc2c(cc1Cl)NC(=O)CO2)NCCc1ccc(Cl)cc1	5%	·	·	-8%	4%
COc1ccccc1N1CCN(C(=O)c2ccccc2Oc2ccccc2)CC1	-6%	-8%	0%[10 µM]	3%	8.9µM*
Cc1ccc(S(=O)(=O)/N=C2/C=C(Sc3ncn[nH]3)C(=O)c3ccccc32)cc1	?	3.5µM*	3.5µM*	-36%	i
COc1ccc(C2=NN(c3ccccc3)C(c3ccc(OC)c(OC)c3)C2)cc1 (configuration not stated)	17%	1%	-13%	1%	-7%
COC(=O)Cc1ccc(NC(=S)NCc2ccccc2OC)cc1	-1%	25µM*	8.9µM*	9%	-18%
S=C(Nc1ccccc1)Nc1ccccc1C#Cc1ccccc1	·	?	11µM*	·	·
COc1ccc(-n2c(=O)c(-c3ccc(Cl)cc3)nc3cnc(N(C)C)nc32)cc1	·	5%	15%	·	·
O=c1cc(-c2ccccc2O)oc2ccc3ccccc3c12	·	7.1µM*	6.3µM*	·	·
SMILES	HEK293 tox	Gal4-VP16 FLuc	RORgamma inh	GLP1R ag	GLP1R inv ag
CCCC1O[C@@H]2C[C@H]3[C@@H]4CCC5=CC(=O)C=C[C@]5(C)[C@H]4[C@@H](O)C[C@]3(C)[C@]2(C(=O)CO)O1 (some centres not stated)	-1%	4%	13µM*	1%	?
CC(C)c1ccc(-c2cc(C(=O)NN3CCN(C)CC3)c3ccccc3n2)cc1	-9%[1.53 µM]	14µM*	11µM*	9%	?
Cn1c(=O)cc(SCC(=O)N2CCN(c3ccccc3F)CC2)c2cc(Cl)ccc21	0%	·	·	0%	-14%
CC(=O)N1CCc2c(sc3c2c(=O)n(-c2cccc(Cl)c2)c(=O)n3Cc2ccc(F)cc2Cl)C1	-4%	·	·	·	5%
Cc1cc(OCc2ccc(C(=O)NN=C3CCCC3)cc2)ccc1Cl	5%	-6%	-4%	2%	-12%
COCCNC(=S)N(CCc1c(C)[nH]c2ccc(C)cc12)Cc1ccco1	2%	-10%	11µM*	19%	?
Cc1ccc(COn2c(-c3ccc(Cl)cc3)nc3ccc([N+](=O)[O-])cc32)cc1	0%	-4%	24%	2%	0%
CC(C)(C)OC(=O)N1CCC(c2c(C(=O)NCc3ccccc3)cnn2-c2cccc(F)c2)CC1	-14%	·	·	·	?
Cc1ccc(CCNC(=O)c2ccc3c(c2)N(Cc2cccc(Cl)c2)C(=O)c2ccccc2S3(=O)=O)cc1	-6%	·	·	·	?
Cc1noc(C)c1-c1ccc2ncnc(NC3CC3)c2c1	·	-16%	-25%	·	·
CC(=O)c1c(C)nn(CC(=O)NC2CCCN(Cc3ccc(CC(C)C)cc3)C2)c1C (configuration not stated)	2%	-4%	9%	4%	11µM*
COc1ccc(CNC(=O)CCc2nc3cccnc3n2Cc2ccccc2)cc1	-9%	·	·	·	-1%
COc1ccc(C2/C=C\CN(C(=O)C3CC3)C(C)C(=O)N2Cc2ccc(F)cc2)cc1 (configuration not stated)	·	10%	41%	·	·
O=C(/C=C/c1c(Cl)cccc1Cl)n1cccn1	?	11µM*	?	-15%	90%
COc1ccccc1N1CCN(c2nc3ccccc3nc2C(C#N)C(=O)OC(C)C)CC1 (configuration not stated)	-23%	·	6%[0.365 µM]	-5%	11µM*
Cc1cc2cc(CNC(=S)Nc3ccc(OC(F)(F)F)cc3)ccc2n1C	-19%	18%	-35%	-4%	?
Cc1nnc(NC(=O)CSc2ncc(-c3ccccc3)[nH]2)s1	5%	10%	9%	8%	18%
C/C(=N\NC(=O)c1ccoc1C)c1ccc(Cl)s1	6%	10µM*	11µM*	5%	18%
CC1=CC(=O)C=C(C)C1=NOc1ccccc1[N+](=O)[O-]	-28%	?	10µM*	-1%	0%
Nc1nc2ncc(=O)[nH]c2c(=O)[nH]1	·	-2%	-4%	·	·
O=c1c2ccccc2n(Cc2c(F)cccc2Cl)c(=O)n1CCc1ccccc1	4%	·	·	-1%	14%
CC(C)(C)c1cc(C(=O)Nc2ccc(F)cc2)n(Cc2ccc(F)cc2)n1	?	?	11µM*	-5%	2.8µM*
Cc1ccccc1S(=O)Cc1ccc(C(=O)N2CCN(c3cccc(C)c3C)CC2)o1 (configuration not stated)	-33%	·	·	·	1.1µM*
CC(C)CC1CC(C)(c2csc(NNC(=O)c3ccccc3)n2)OC1=O (configuration not stated)	4%	-26%	10µM*	2%	?
